N-glyco inh: blocks N-linked glycosylation in D54 reporter cells | D54 ERlucT glycosylation luciferase reporter, 24 h; percent of 100 nM tunicamycin response | reporter increase, % at 12.5 µM | 0.23% of 360,000 active;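 active = mean luciferase reporter signal, scaled so untreated is 0 and the glycosylation-blocking control 100, at or above a set limit in every replicate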;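 also: luciferase carries N-glycosylation sites so blocking glycosylation raises the light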
DSG3 Ab inh: inhibitors of pemphigus antibody binding to human desmoglein-3; DSG3-coupled beads, scFv-anti-DSG3-GFP binding, flow cytometry; stronger effect = lower value; binding (percent of control), % at 10 µM; 0.48% of 310,000 active; AID 588358;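 active = binding more than 3 SD below its plate's average and above zero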;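 also: hits lower antibody fragment binding to DSG3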
Target sequence (P32926 whole entry, looked up, the tested form may be a part): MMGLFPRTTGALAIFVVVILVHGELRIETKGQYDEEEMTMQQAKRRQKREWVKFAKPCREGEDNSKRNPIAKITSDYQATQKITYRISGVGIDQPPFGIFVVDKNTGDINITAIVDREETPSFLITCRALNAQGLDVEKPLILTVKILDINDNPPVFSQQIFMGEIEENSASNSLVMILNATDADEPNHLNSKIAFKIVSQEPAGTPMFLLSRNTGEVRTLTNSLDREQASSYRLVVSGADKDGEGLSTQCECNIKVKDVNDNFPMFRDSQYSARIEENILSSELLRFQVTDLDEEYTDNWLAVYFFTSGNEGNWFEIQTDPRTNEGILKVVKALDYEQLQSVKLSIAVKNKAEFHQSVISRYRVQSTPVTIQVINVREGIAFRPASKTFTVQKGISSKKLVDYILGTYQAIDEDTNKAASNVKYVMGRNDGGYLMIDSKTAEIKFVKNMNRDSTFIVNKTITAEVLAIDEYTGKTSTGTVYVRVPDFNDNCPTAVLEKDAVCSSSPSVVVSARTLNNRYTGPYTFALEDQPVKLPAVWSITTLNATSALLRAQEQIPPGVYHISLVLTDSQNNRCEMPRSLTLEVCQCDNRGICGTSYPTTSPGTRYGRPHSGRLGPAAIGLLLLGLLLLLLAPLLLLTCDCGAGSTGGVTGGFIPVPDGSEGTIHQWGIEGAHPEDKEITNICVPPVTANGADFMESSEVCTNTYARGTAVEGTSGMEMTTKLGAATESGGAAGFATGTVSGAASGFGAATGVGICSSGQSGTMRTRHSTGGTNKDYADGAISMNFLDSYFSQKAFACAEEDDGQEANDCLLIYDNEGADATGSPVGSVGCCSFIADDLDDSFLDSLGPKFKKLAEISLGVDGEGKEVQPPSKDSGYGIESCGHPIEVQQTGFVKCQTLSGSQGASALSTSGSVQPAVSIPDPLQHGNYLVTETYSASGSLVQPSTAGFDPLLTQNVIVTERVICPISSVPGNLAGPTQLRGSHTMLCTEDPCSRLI
Vif imaging: inhibitors of HIV Vif | AID 602346 | 0.35% of 340,000 active | inhibition, % at 7.49 µM | HEK293T cells, Vif self-association by quenched fluorescence, imaging, 24 h; in the data active = inhibition above about 50%, passing the limit was not always enough
NSD2 inh: NSD2 (human) methyltransferase inhibition; O96028; NSD2 peptide methylation, AlphaScreen, 120 min; inhibition, % at 12.5 µM; 0.54% of 310,000 active
CaV13 FRET inh: Primary screen for inhibitors of IQ motif and Ca2+-dependent inactivation inhibitor domain binding in CACNA1D, Förster resonance energy transfer in living cells, …; HEK cells, CFP/YFP FRET ICDI-IQ, plate reader, 10 min; percent FRET-ratio fall versus neutral wells; inhibition, % at 12.3 µM; 0.098% of 340,000 active; AID 743397;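 active = mean replicate inhibition of at least 30% and at least 1% of replicates passing that level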
ATG4B inhibitor: blocks human ATG4B protease cleavage of LC3 substrate. Q9Y4P1. ATG4B cleavage of LC3-PLA2, NBD-HPC fluorescence, 1 h. inhibition, % at 8.33 µM. 0.51% of 340,000 active; in the data active = inhibition above about 40%
ATG4B confirm: confirmation of human ATG4B inhibitors; shares compounds with ATG4B inhibitor; ATG4B protease fluorescent substrate cleavage assay; inhibition, % at 8.33 µM; 92% of 320 active; in the data active = inhibition above about 39%
PLA2 counter: PLA2 (human) inhibition in ATG4B counter-screen; AID 588402; 66% of 1,600 active; shares compounds with ATG4B inhibitor; inhibition, % at 8.33 µM; purified PLA2, NBD-C6-HPC fluorescence, 45 min
Of the large screens only hits and unclear results are named; the others gave an inactive call (follow-up assays come after a bar, where shown). An excerpt weighted towards active compounds, which were near 1.9% of everything screened. Rule as the data show it, unless noted: active = inhibition above about 50%; inactive = the rest.

CCOC(=O)N/N=C/c1cn(Cc2ccc(F)cc2)c2ccccc12	none
O=C1c2ccccc2C(=O)N1CCc1csc(NNc2nc(CCN3C(=O)c4ccccc4C3=O)cs2)n1	DSG3 Ab inh 76 (no result: NSD2 inh, CaV13 FRET inh)
COc1ccccc1-c1nnc(SCC(=O)N2CCCCC2)o1	none
Cc1ccc(OCc2cc(C(=O)NCc3cc(F)ccc3C)no2)cn1	ATG4B inhibitor 50 | PLA2 counter 54
Cc1cc(C(=O)CSc2nncs2)c(C)n1-c1c(C)n(C)n(-c2ccccc2)c1=O	none
COc1ccccc1NC(=O)c1ccccc1Nc1ccccc1	none
CCNc1ccc(Br)cc(C(=O)/C=C/c2ccccc2Cl)c1=O	ATG4B inhibitor 51 | PLA2 counter inactive
Cc1cccc(OCCCC(=O)Nc2ccc(S(=O)(=O)Nc3onc(C)c3C)cc2)c1	none
O=c1[nH]n2c(=O)c3c([nH]c2c1N=Nc1cccc(Cl)c1)CCC3	none
O=C(Cc1ccccc1F)Nc1ccccc1-c1ccccc1	none (no result: DSG3 Ab inh, NSD2 inh, CaV13 FRET inh)
COCC(=O)Nc1cc(C)c2c(=O)oc3ccccc3c2n1	none (no result: NSD2 inh)
CC(C(=O)Nc1ccccc1-c1ccccc1)N1CCN(C(=O)c2ccccc2)CC1 (stereo not drawn)	none
Cc1ccc(C)c(N2CCN(C(=O)CCCn3c(=S)[nH]c4cc5c(cc4c3=O)OCO5)CC2)c1	DSG3 Ab inh 78, ATG4B inhibitor 52 | PLA2 counter 62
Cc1cccc(C(=O)c2cnc3ccccc3c2-c2ccccc2)c1	ATG4B inhibitor 57 | PLA2 counter 59
Cc1ccc(NC(=S)Nc2ccc(Cl)c(Cl)c2)c(OC(F)F)c1	ATG4B inhibitor 53 | PLA2 counter 61
CCn1c(COc2ccc(Cl)cc2)nnc1SC1CCc2ccccc2C1=O (stereo not drawn)	ATG4B inhibitor 88 | PLA2 counter 84
Cc1ccc(NC(=S)Nc2cccc3cnccc23)cc1C	none
CCc1cccc(CC)c1-n1c(SCC(=O)N2CCc3ccccc3C2)nnc1-c1cccnc1	ATG4B inhibitor 68 | PLA2 counter 63
O=C(Nc1ccccc1-c1ccccc1)c1ccc(Cl)c([N+](=O)[O-])c1	ATG4B inhibitor 41 | PLA2 counter inactive
COc1ccc(/C=C(\NC(=O)c2ccc(OC)cc2)C(=O)Nc2ccccc2C(=O)O)cc1	none
COc1ccccc1C(=O)Nc1nc2ccccc2s1	none (no result: NSD2 inh)
CCOc1ccc(-c2cc(NC(=O)c3c(F)cccc3F)c(C(=O)O)s2)cc1	ATG4B inhibitor 92 | PLA2 counter 94
CCS(=O)(=O)N1Cc2ccccc2CC1C(=O)Nc1nnc(SCc2c(Cl)cccc2Cl)s1 (stereo not drawn)	ATG4B inhibitor 74 (no result: NSD2 inh) | PLA2 counter 64
Cc1ccc(S(=O)(=O)Nc2ccc3c4c(cccc24)CC3)c(C)c1	ATG4B inhibitor 63 | PLA2 counter 78
CCOC(=O)c1ccc(N(CCC2CO2)S(=O)(=O)c2ccc(C)cc2)cc1 (stereo not drawn)	none
N#CCCN(C(=O)COC(=O)CCC(=O)c1ccc(F)cc1)c1ccccc1	none (no result: DSG3 Ab inh)
O=C(O)CCN1C(=O)/C(=C/c2ccc(-c3nc4ccccc4s3)o2)SC1=S	none
N=C1SC(c2ccccc2)C(=O)N1c1ncc(Cc2ccccc2Cl)s1 (stereo not drawn)	ATG4B inhibitor 79 | PLA2 counter 80
CCCOc1cccc(C(=O)N/N=C/c2coc3ccccc3c2=O)c1	ATG4B inhibitor 43 (no result: CaV13 FRET inh) | PLA2 counter 74
CC(C)CNC(=O)C(=O)NCc1ccccn1	DSG3 Ab inh 15
CCCCCCCCCCCCCCCCCCNc1ccn(C2OC(COP(=O)(O)OCC3OC(n4cc(F)c(=O)[nH]c4=O)CC3O)C(O)C2O)c(=O)n1 (stereo not drawn)	N-glyco inh 35, ATG4B inhibitor 42 (no result: DSG3 Ab inh, NSD2 inh) | ATG4B confirm 52 | PLA2 counter inactive
COc1ccccc1/C=N/NC(=O)CNC(=O)c1ccc(S(=O)(=O)N(C)C)cc1	none
Cc1c2cc(O)c(=O)cc-2oc2cc(O)c(O)cc12	none (no result: NSD2 inh)
N=C1/C(=C\c2ccc(OC(=O)c3ccccc3)cc2)C(=O)N=C2SC(N3CCOCC3)=NN12	ATG4B inhibitor 57 (no result: NSD2 inh) | PLA2 counter 76
CCCCCCCCCCC[N+](C)(C)CC/C=C1/c2ccccc2Sc2ccc(Cl)cc21	ATG4B inhibitor 47 (no result: CaV13 FRET inh) | PLA2 counter 52
CC1C(c2ccccc2)=NNc2nc3c(c(=O)n(C)c(=O)n3C)n21 (stereo not drawn)	none (no result: N-glyco inh, DSG3 Ab inh, Vif imaging, NSD2 inh, CaV13 FRET inh)
CC(C)(C)CC(=O)NC(=S)Nc1ccccc1[N+](=O)[O-]	none
COc1cccc(OC)c1-c1nn2c(-c3ccco3)nnc2s1	none
Cc1ccc(-n2c(SCC(=O)N/N=C/c3c(C)nn(-c4ccccc4)c3C)nc3ccccc3c2=O)cc1	ATG4B inhibitor 40 | ATG4B confirm 78 | PLA2 counter inactive
Cc1ccc(NC(=O)C[n+]2cc(-c3ccc(C)cc3)n3c2CCC3)cc1	none
COc1ccc2cc(CN(Cc3cccs3)Cc3nnnn3Cc3ccccc3)c(=O)[nH]c2c1	ATG4B inhibitor 51 (no result: CaV13 FRET inh) | PLA2 counter 54
OC(CNC1CCCCC1)CON=C1CCSc2c(Cl)cccc21 (stereo not drawn)	none (no result: ATG4B inhibitor)
O=C1NC(=O)/C(=C\c2ccccc2OCc2ccccc2)S1	ATG4B inhibitor 47 | ATG4B confirm 59 | PLA2 counter inactive
CCN(Cc1ccccc1)C(=O)c1cccc(OC2CCN(C(=O)C3CC3)CC2)c1	ATG4B inhibitor 43 (no result: DSG3 Ab inh) | PLA2 counter inactive
CCOc1ccc(N(CC(=O)NC2CCCCC2)C(=O)CNC(=O)c2ccco2)cc1	none (no result: Vif imaging, CaV13 FRET inh)
CCc1ccc(NC(=O)c2cnn3ccccc23)cc1	none (no result: NSD2 inh)
O=C(N/N=C/c1coc2ccccc2c1=O)c1cc(Br)c(O)c(Br)c1	none (no result: DSG3 Ab inh)
CCOC(=O)c1sc2ccccc2c1NC(=O)c1coc2ccccc2c1=O	ATG4B inhibitor 53 | PLA2 counter inactive
COc1ccc(-c2n[nH]c(C(F)(F)F)c2-c2cc3ccccc3o2)c(O)c1	ATG4B inhibitor 58 | ATG4B confirm 64 | PLA2 counter inactive
COc1ccccc1-c1c(-c2ccc(OCC(=O)NN)cc2O)n[nH]c1C(F)(F)F	none
O=C(C1CCCN(C2CC(=O)N(c3ccc(F)cc3)C2=O)C1)N1CCCC1 (stereo not drawn)	none (no result: CaV13 FRET inh)
Cc1ccc(-c2c3c(nc4sc(C(N)=O)c(N)c24)CCC3)cc1	ATG4B inhibitor 55 (no result: CaV13 FRET inh) | PLA2 counter 59
NC(=O)c1sc2nc3c(c(-c4ccc(Cl)cc4)c2c1N)CCCC3	ATG4B inhibitor 49 | PLA2 counter 66
NC(=O)c1ccc(N2CCN(c3ccccc3F)CC2)c([N+](=O)[O-])c1	ATG4B inhibitor 45 | PLA2 counter 50
